Screen size: about 5,500 compounds; about 2,000 (36%) were called active. Another 18% or so got no clear call; they are omitted. Cut-off read from the data, not from the text of the source: active = normalized growth mostly below about 0.91 (no sharp cut-off); inconclusive = no clear call, values can overlap the other calls; inactive = mostly above about 0.92. Some of the results follow.
Experiment: chemical genetic growth profiling, strain panel (AID 1159580);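 note: tested at 20 µM; growth read once vehicle control cultures reached saturation at 30 °C; 1 = growth at the plate median or of vehicle wells; lower values mean less growth of the strain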
Conditions: growth OD

Measured: normalized growth

O=[N+]([O-])/N=C1/NCCN1Cc1ccc(Cl)cc1
inactive: S. cerevisiae deletion strains, locus YAL013W, strain DEP1, hits give low values 0.994 | S. cerevisiae deletion strains, locus YBR021W, strain FUR4, hits give low values 0.992 | S. cerevisiae deletion strains, locus YBR229C, strain ROT2, hits give low values 0.968 | S. cerevisiae deletion strains, locus YCL029C, strain bik1, hits give low values 0.99 | S. cerevisiae deletion strains, locus YDL035C, strain GPR1, hits give low values 0.988 | S. cerevisiae deletion strains, locus YDL074C, strain BRE1, hits give low values 1.05 | S. cerevisiae deletion strains, locus YDL101C, strain DUN1, hits give low values 0.993 | S. cerevisiae deletion strains, locus YDL134C, strain PPH21, hits give low values 0.984 | S. cerevisiae deletion strains, locus YDL185W, strain tfp1, hits give low values 0.986 | S. cerevisiae deletion strains, locus YDL192W, strain arf1, hits give low values 0.993 | S. cerevisiae deletion strains, locus YDR101C, strain arx1, hits give low values 0.998 | S. cerevisiae deletion strains, locus YDR150W, strain NUM1, hits give low values 1 | S. cerevisiae deletion strains, locus YDR162C, strain NBP2, hits give low values 1.02 | S. cerevisiae deletion strains, locus YDR318W, strain mcm21, hits give low values 0.984 | S. cerevisiae deletion strains, locus YDR388W, hits give low values 0.994 | S. cerevisiae deletion strains, locus YDR502C, strain sam2, hits give low values 0.988 | S. cerevisiae deletion strains, locus YEL061C, strain CIN8, hits give low values 0.989 | S. cerevisiae deletion strains, locus YER110C, hits give low values 0.986 | S. cerevisiae deletion strains, locus YER155C, strain BEM2, hits give low values 1 | S. cerevisiae deletion strains, locus YER167W, strain BCK2, hits give low values 0.988 | S. cerevisiae deletion strains, locus YGL078C, strain dbp3, hits give low values 0.995 | S. cerevisiae deletion strains, locus YGL086W, strain mad1, hits give low values 0.979 | S. cerevisiae deletion strains, locus YGL248W, strain PDE1, hits give low values 0.979 | S. cerevisiae deletion strains, locus YGR078C, strain PAC10, hits give low values 1.02 | S. cerevisiae deletion strains, locus YGR135W, strain pre9, hits give low values 0.992 | S. cerevisiae deletion strains, locus YGR229C, strain SMI1, hits give low values 1 | S. cerevisiae deletion strains, locus YGR252W, strain gcn5, hits give low values 0.989 | S. cerevisiae deletion strains, locus YHR030C, strain SLT2, hits give low values 0.963 | S. cerevisiae deletion strains, locus YHR079C, strain IRE1 (second series), hits give low values 0.987 | S. cerevisiae deletion strains, locus YHR094C, strain hxt1, hits give low values 0.996 | S. cerevisiae deletion strains, locus YHR129C, strain ARP1, hits give low values 0.994 | S. cerevisiae deletion strains, locus YHR200W, strain rpn10, hits give low values 0.988 | S. cerevisiae deletion strains, locus YIL066C, strain RNR3, hits give low values 0.985 | S. cerevisiae deletion strains, locus YIL073C, strain SPO22, hits give low values 0.995 | S. cerevisiae deletion strains, locus YIL125W, strain kgd1, hits give low values 0.993 | S. cerevisiae deletion strains, locus YIR030C, strain dcg1, hits give low values 0.988 | S. cerevisiae deletion strains, locus YJL095W, strain BCK1, hits give low values 1.01 | S. cerevisiae deletion strains, locus YJL134W, strain LCB3, hits give low values 0.987 | S. cerevisiae deletion strains, locus YJL168C, strain set2, hits give low values 0.992 | S. cerevisiae deletion strains, locus YJL187C, strain SWE1 (second series), hits give low values 0.985 | S. cerevisiae deletion strains, locus YJR043C, strain POL32, hits give low values 1 | S. cerevisiae deletion strains, locus YJR075W, strain HOC1, hits give low values 0.998 | S. cerevisiae deletion strains, locus YKL009W, strain mrt4, hits give low values 1.01 | S. cerevisiae deletion strains, locus YKL068W, hits give low values 0.991 | S. cerevisiae deletion strains, locus YKL085W, strain MDH1 (second series), hits give low values 0.989 | S. cerevisiae deletion strains, locus YKL085W, strain MDH1, hits give low values 0.989 | S. cerevisiae deletion strains, locus YKL190W, strain CNB1, hits give low values 0.997 | S. cerevisiae deletion strains, locus YKR001C, strain vps1, hits give low values 0.983 | S. cerevisiae deletion strains, locus YLR039C, strain RIC1, hits give low values 1.01 | S. cerevisiae deletion strains, locus YLR058C, strain SHM2, hits give low values 0.986 | S. cerevisiae deletion strains, locus YLR102C, strain apc9, hits give low values 0.996 | S. cerevisiae deletion strains, locus YLR262C, strain YPT6, hits give low values 1.02 | S. cerevisiae deletion strains, locus YLR268W, strain sec22, hits give low values 0.995 | S. cerevisiae deletion strains, locus YLR330W, strain CHS5, hits give low values 0.988 | S. cerevisiae deletion strains, locus YLR342W, strain FKS1 (second series), hits give low values 0.965 | S. cerevisiae deletion strains, locus YLR371W, strain rom2, hits give low values 0.987 | S. cerevisiae deletion strains, locus YLR418C, strain cdc73, hits give low values 1 | S. cerevisiae deletion strains, locus YML016C, strain PPZ1, hits give low values 0.999 | S. cerevisiae deletion strains, locus YML032C, strain rad52, hits give low values 0.98 | S. cerevisiae deletion strains, locus YML124C, strain tub3, hits give low values 0.985 | S. cerevisiae deletion strains, locus YMR078C, strain ctf18, hits give low values 0.981 | S. cerevisiae deletion strains, locus YMR223W, strain ubp8, hits give low values 0.993 | S. cerevisiae deletion strains, locus YMR263W, strain SAP30, hits give low values 1 | S. cerevisiae deletion strains, locus YMR307W, strain GAS1, hits give low values 1.03 | S. cerevisiae deletion strains, locus YNL067W, strain RPL9B, hits give low values 1.01 | S. cerevisiae deletion strains, locus YNL128W, strain TEP1, hits give low values 0.989 | S. cerevisiae deletion strains, locus YNL153C, strain GIM3, hits give low values 1 | S. cerevisiae deletion strains, locus YNL233W, strain BNI4, hits give low values 1 | S. cerevisiae deletion strains, locus YNL250W, strain rad50, hits give low values 0.987 | S. cerevisiae deletion strains, locus YNL271C, strain bni1, hits give low values 0.992 | S. cerevisiae deletion strains, locus YNL298W, strain CLA4, hits give low values 0.989 | S. cerevisiae deletion strains, locus YNL307C, strain MCK1, hits give low values 0.992 | S. cerevisiae deletion strains, locus YNL322C, strain KRE1, hits give low values 0.992 | S. cerevisiae deletion strains, locus YNR052C, strain pop2, hits give low values 0.975 | S. cerevisiae deletion strains, locus YOL006C, strain TOP1, hits give low values 1.03 | S. cerevisiae deletion strains, locus YOL012C, strain htz1 0.909 | S. cerevisiae deletion strains, locus YOL147C, strain pex11, hits give low values 0.991 | S. cerevisiae deletion strains, locus YOR061W, strain CKA2, hits give low values 0.992 | S. cerevisiae deletion strains, locus YOR069W, strain VPS5, hits give low values 0.97 | S. cerevisiae deletion strains, locus YOR136W, strain idh2, hits give low values 0.992 | S. cerevisiae deletion strains, locus YOR144C, strain elg1, hits give low values 0.994 | S. cerevisiae deletion strains, locus YOR184W, strain ser1, hits give low values 0.998 | S. cerevisiae deletion strains, locus YOR316C, strain cot1, hits give low values 0.989 | S. cerevisiae deletion strains, locus YPL055C, strain LGE1, hits give low values 1.03 | S. cerevisiae deletion strains, locus YPL241C, strain CIN2, hits give low values 0.997 | S. cerevisiae deletion strains, locus YPR119W, strain clb2, hits give low values 0.987 | S. cerevisiae deletion strains, locus YPR141C, strain kar3, hits give low values 0.988 | S. cerevisiae deletion strains, locus YPR163C, strain tif3, hits give low values 0.982 | S. cerevisiae deletion strains, locus YPR167C, strain met16, hits give low values 0.996 | S. cerevisiae deletion strains, strain wtn01, hits give low values 0.983 | S. cerevisiae strains, strain wild type, hits give low values 0.989
